SENP6 inh: SENP6 protease inhibition. Recombinant SENP6 catalytic domain, aminoluciferin luminescence. Q9GZR1. 330,000 tested, 1.8% active. inhibition, % at 10 µM;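 active = inhibition above about 50% at the single tested dose, limit read from the data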;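 also: plate controls were DMSO wells with enzyme for no effect and DMSO wells lacking enzyme for full effect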
SENP8 block-1: SENP8 protease inhibition. purified SENP8, Z-RLRGG-aminoluciferin cleavage, luminescence. inhibition, % at 10 µM. Q96LD8. 330,000 tested, 1.2% active; in the data active = inhibition above about 50%
SENP7 block: inhibitors of human SENP7 protease. Q9BQF6. recombinant SENP7, Z-RLRGG-aminoluciferin luminescence, 40 min. inhibition, % at 5 µM. 330,000 tested, 1.5% active. AID 434973;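 active = inhibition above about 50% at the single test dose, limit read from the data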;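 also: plate controls were DMSO with enzyme for no effect and no enzyme buffer wells for full effect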
Target sequence (Q9BQF6 706-1050 limits assumed): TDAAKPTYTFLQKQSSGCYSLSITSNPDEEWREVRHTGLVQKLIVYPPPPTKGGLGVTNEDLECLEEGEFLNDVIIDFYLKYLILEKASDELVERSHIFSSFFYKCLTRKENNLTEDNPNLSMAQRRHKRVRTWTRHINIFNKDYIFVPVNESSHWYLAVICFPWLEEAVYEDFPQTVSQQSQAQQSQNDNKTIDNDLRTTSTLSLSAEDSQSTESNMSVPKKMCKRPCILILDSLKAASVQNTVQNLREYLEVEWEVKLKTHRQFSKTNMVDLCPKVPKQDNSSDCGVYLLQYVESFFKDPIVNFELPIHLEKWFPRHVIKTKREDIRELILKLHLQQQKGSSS
Platelet DG rel: platelet dense granule release activity. inhibition, %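 (compounds screened at 7.5 µM in platelet-rich plasma)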. AID 1663. 300,000 tested, 0.22% active. human platelet-rich plasma, SFLLRN dense granule ATP release, luminescence;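 active = mean replicate score, as percent of positive control, at or above 50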
SENP8 block-2: blocks human SENP8 cleavage of Nedd8 substrate. recombinant SENP8, Nedd8 substrate fluorescence. inhibition, % at 20 µM. 360,000 tested, 0.64% active; in the data active = inhibition mostly above about 40%, no sharp cut-off; inactive = mostly below about 27%
SENP8 conf: confirmation of human SENP8 protease inhibitors; shares compounds with SENP7 block; Recombinant SENP8, Z-RLRGG-aminoluciferin luminescence, 60 min; inhibition, % at 12.5 µM; 6,200 tested, 40% active;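 active = mean inhibition across replicates above about 50%, limit read from the data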
SENP6 confirm: confirmation of human SENP6 protease inhibitors; recombinant SENP6, Z-RLRGG-aminoluciferin luminescence; shares compounds with SENP7 block; inhibition, % at 12.5 µM; 6,200 tested, 58% active
SENP7 confirm: human SENP7 inhibition, confirmed. AID 488917. recombinant SENP7, Z-RLRGG-aminoluciferin luminescence, 40 min. inhibition, % at 12.5 µM. shares compounds with SENP7 block. 6,200 tested, 69% active
Casp3 select: caspase-3 inhibition (SENP selectivity assay); shares compounds with SENP7 block; purified caspase-3, Z-DEVD-aminoluciferin luminescence, 60 min; inhibition, % at 12.5 µM; 6,200 tested, 60% active; AID 488918;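 active = mean inhibition above about 50%, limit read from the data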;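 also: plate controls were enzyme with DMSO for no effect and wells without caspase-3 for full effect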
Target sequence (P42574 28-227 limits assumed): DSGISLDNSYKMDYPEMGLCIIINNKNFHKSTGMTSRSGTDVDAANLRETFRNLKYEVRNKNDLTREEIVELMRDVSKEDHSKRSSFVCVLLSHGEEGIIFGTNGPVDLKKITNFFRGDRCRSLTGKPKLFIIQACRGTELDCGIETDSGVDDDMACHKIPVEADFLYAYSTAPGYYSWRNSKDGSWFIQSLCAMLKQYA
SENP luc ctr: interferes with luciferase luminescence in SENP counter-screen; AID 488919; shares compounds with SENP7 block; inhibition, % at 12.5 µM; 6,200 tested, 39% active; Pre-incubated SENP8/Z-RLRGG-aminoluciferin, luciferase luminescence interference;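 active = mean inhibition above about 50% when retested at one dose, limit read from the data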;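 also: plate controls were DMSO wells with completed reaction for no effect and substrate without enzyme for full effect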
* marks the source's active call; other numbers are inactive results; i = inactive; ? = inconclusive; / = not tested or not shown. Only some compounds are listed: those with a hit (about 2.4% of all), similar ones and a draw of the others.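 The calls were made as follows, unless noted: active = mean inhibition above about 50% in the one-dose retest (limit read from the data); inactive = the rest.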

SMILES	SENP6 inh	SENP8 block-1	SENP7 block	Platelet DG rel	SENP8 block-2	SENP8 conf	SENP6 confirm	SENP7 confirm	Casp3 select	SENP luc ctr
Cc1ccc(NC(=O)N2CCc3ccccc32)cc1C	89.7*	82.3*	92.5*	16.2	6.4	91.4*	91.0*	98.9*	88.1*	81.4*
Cc1ccccc1-n1nnnc1SCC(=O)c1c(N)n(C2CC2)c(=O)[nH]c1=O	-16.9	-6.1	-3.3	/	15.8	/	/	/	/	/
COc1ccc(C(=O)N/N=C/C(=O)c2ccccc2)cc1	80.4*	58.1*	83.6*	1.2	5.8	31.8	72.1*	92.5*	78.7*	30.4
O=C(c1ccccc1)n1c(=S)nc2ccccn21	77.9*	70.0*	90.3*	35.5	1.8	2.4	73.8*	93.4*	57.2*	14.9
Fc1ccc(NC(=S)Nc2cccc3cnccc23)cc1	97.8*	88.9*	76.7*	-5.8	-100.0	-0.7	17.3	2.3	-1.7	-2.8
COc1ccc(C(=O)/C(C#N)=N/Nc2ccc([N+](=O)[O-])cc2)cc1	10.5	4.4	9.1	7.6	39.5*	/	/	/	/	/
CC(=O)Nc1ccc(NC(=O)c2ccccc2Nc2ccccc2)cc1	-6.5	0.5	-8.8	0.0	9.7	/	/	/	/	/
COc1ccc2c(c1)Cc1sc(NC(=O)c3ccccc3)nc1-2	95.1*	91.3*	90.0*	0.9	-24.0	4.2	65.3*	87.9*	65.5*	23.8
CC(=O)c1sc(-c2ccccc2)nc1C	-9.9	-4.1	1.7	-3.8	15.4	/	/	/	/	/
O=C(COc1cc2oc(=O)c3c(c2cc1Cl)CCC3)Nc1cccnc1	22.7	1.4	66.5*	4.7	-70.7	12.9	7.8	16.1	15.0	2.8
Cc1cccc(C(=O)O/N=C/c2ccc(Br)cc2)c1	67.9*	60.7*	61.5*	1.0	6.5	49.5	73.6*	87.9*	61.1*	34.2
Cc1cc(C(=O)Nc2ccccn2)no1	13.0	2.6	13.3	1.7	17.5	/	/	/	/	/
CCCN1C(=O)c2ccc(C(=O)Nc3cc(C)ccc3O)cc2C1=O	-24.7	51.0*	97.2*	45.9	11.8	-21.9	20.4	51.6*	50.1*	0.8
CCCn1nnnc1NCc1ccc(N(CC)CC)cc1	11.7	-5.0	-2.1	-0.4	8.8	/	/	/	/	/
CC(=O)c1cccc(NC(=O)c2ccc(C)c(S(=O)(=O)N3CCOCC3)c2)c1	-19.8	2.4	5.4	0.5	9.2	/	/	/	/	/
Clc1c(-c2ccccc2)nnn1-c1ccccc1	90.6*	76.2*	76.9*	-14.9	15.7	74.5*	81.3*	95.6*	75.4*	75.9*
Cc1cccn2cc(-c3ccccc3)nc12	74.5*	53.1*	68.7*	0.1	-228.7	10.7	70.8*	93.2*	84.6*	69.8*
N/C(=N\OC(=O)COc1ccc(Br)cc1Cl)c1ccccn1	95.8*	85.9*	97.0*	3.2	20.1	89.4*	87.4*	96.6*	81.5*	88.6*
Cc1c(C(=O)Nc2ccc(N3CCOCC3)cc2)oc2ccccc12	69.8*	31.9	66.6*	0.8	12.8	11.9	58.7*	62.0*	53.6*	10.8
COc1ccc(NS(=O)(=O)c2cn(C)nc2C)cc1	4.1	-8.7	-6.0	-11.1	18.7	/	/	/	/	/
COc1ccc(Cn2c(O)c(C=Nc3ccccc3)c3ccccc3c2=O)cc1	35.5	-1.3	19.9	2.2	28.3	/	/	/	/	/
CCCCCn1c(N)c(C#N)c2nc3ccccc3nc21	9.7	1.8	3.3	-3.4	-287.3	/	/	/	/	/
COc1ccc(NC(=O)Nc2c(O)ccc3ccccc23)cc1	-0.1	5.4	4.2	6.9	-409.4	/	/	/	/	/
Cc1cc(C(=O)Nc2ccc(N3CCCCC3)cc2)no1	50.0	37.9	53.5*	18.5	10.6	16.8	55.9*	77.0*	80.9*	19.1
COc1cc(/C=C2\SC(=S)N(NS(=O)(=O)c3ccc(C)cc3)C2=O)ccc1O	-9.6	0.1	6.0	12.1	15.6	/	/	/	/	/
SMILES	SENP6 inh	SENP8 block-1	SENP7 block	Platelet DG rel	SENP8 block-2	SENP8 conf	SENP6 confirm	SENP7 confirm	Casp3 select	SENP luc ctr
CC(=O)c1ccc(-n2c(=O)[nH]c(=O)c3c(N)c(C(=O)c4ccc(Cl)cc4)sc32)cc1	-5.6	-3.0	-1.4	8.9	-11.9	/	/	/	/	/
CN(C(=O)CSc1nncn1C)C1CCCN(Cc2ccccc2F)C1 (configuration not stated)	/	/	/	?	2.2	/	/	/	/	/
CC1=C(C(=O)N2CCOCC2)CC(CC(=O)NC2CC2)C(=O)N1Cc1ccc(F)cc1 (configuration not stated)	/	/	/	/	18.7	/	/	/	/	/
COC(=O)Nc1ccc(S(=O)(=O)N2CCCC(C(=O)NC3CCS(=O)(=O)C3)C2)cc1 (configuration not stated)	-16.4	-10.3	-0.2	-9.5	18.0	/	/	/	/	/
O=Cc1cn(CC(=O)N2CCOCC2)c2ccccc12	9.2	0.7	2.4	-0.6	8.1	/	/	/	/	/
CCCNC(=O)C1CC(=O)N(c2ccc(OCc3ccc(Cl)cc3)cc2)C1 (configuration not stated)	84.1*	61.0*	87.6*	4.7	4.5	37.4	37.0	37.6	44.5	13.1
O=C1C(Cl)=C(NCCN2CCCCC2)C(=O)c2ccccc21	37.0	29.7	20.0	0.8	76.1*	/	/	/	/	/
COc1ccc(C(=O)Nc2cc(OC)cc(OC)c2)cc1	87.1*	80.8*	89.0*	5.9	14.9	86.2*	82.7*	96.3*	88.4*	82.7*
Cc1ccc(C2CCN(C(=O)Nc3ccc(F)cc3)C2)cc1 (configuration not stated)	60.9*	-5.0	3.8	10.2	12.4	9.4	1.3	13.0	17.7	12.2
O=C(NCC1CCCO1)c1cccc(NS(=O)(=O)c2ccc(Br)cc2)c1 (configuration not stated)	-12.3	-10.6	13.7	-0.3	3.1	/	/	/	/	/
O=C(COC(=O)/C=C/c1ccccc1Cl)Nc1cccnc1Cl	-10.9	3.5	8.7	/	12.9	/	/	/	/	/
O=C(Nc1ccc(NC(=O)C2CC2)cn1)c1ccccc1Cl	-16.5	-14.0	-12.8	/	10.3	/	/	/	/	/
Cc1[nH]n(C(N)=S)c(=O)c1N=Nc1ccc(S(=O)(=O)N2CCCC2)cc1	40.8	7.9	16.4	5.9	22.3	/	/	/	/	/
Cn1cccc1C(=O)OCC(=O)Nc1ccc2c(c1)OCO2	9.6	-2.4	-1.6	-3.7	23.5	/	/	/	/	/
Cc1cccc(Nc2nnc(SCc3cn4ccsc4n3)s2)c1	56.0*	42.4	61.0*	-0.2	16.6	40.8	40.2	72.5*	45.4	54.6*
COC(=O)c1ccc(-c2ccc(C(c3c(C)[nH][nH]c3=O)c3c(C)[nH][nH]c3=O)o2)cc1	15.2	3.8	7.4	-4.8	-15.8	/	/	/	/	/
CCOC(=O)c1c(C)[nH]c(N=Nc2ccc(C)cc2)c1C	53.3*	21.2	-8.9	4.8	18.1	7.3	37.4	4.9	17.6	4.8
